Only a selection was taken, and hits are over-represented in it overall.
RBX1-CUL1 inh = inhibitors of human ROC1-CUL1 ubiquitin ligase activity. inhibition, % at 10 µM. AID 1347404. in vitro K48 di-Ub FRET, acceptor:donor ratio, 45 min. P62877+Q13616. 140,000 tested, 0.6% active; in the data active = inhibition above about 25%
* = called active by the depositor.

SMILES	RBX1-CUL1 inh
O=C(Oc1ccc(S(=O)(=O)O)cc1C(=O)O)c1ccc(=O)oc1	5
O=C1C(=Cc2ccc(N3CCCCCC3)o2)C(=O)c2ccccc21	4
CCCCCCCCCCCC[n+]1ccc(/C=C/c2ccc(N(C)C)cc2)cc1	62*
COC(=O)c1cc(OCc2cccc(C(F)(F)F)c2)c2c(c1)Oc1nc3ccccc3nc1O2	1
CCOC(=O)c1ccc(-c2ccc(/C=C3\C(=O)NN(c4ccc(Br)c5ccccc45)C3=O)o2)cc1	9
Cc1ccc(C2c3c(n(C)c(=O)n(C)c3=O)OC(=N)C2C#N)cc1 (centres undefined)	-1
CC1(C)CC(=O)C2C(=Nc3nc(-c4ccccc4)nn3C2c2cccnc2)C1 (centres undefined)	8
Cc1ccc2cc(C3=CCC(=O)O3)ccc2c1	20
CNCc1cccc(OCc2ccccc2Cl)c1	-4
CCOC(=O)c1cccc(-n2c(C)cc(/C=C3\C(=O)NC(=O)N(c4ccc(C)c(C)c4)C3=O)c2C)c1	1
Cc1ccc(N2C(=O)/C(=C/c3cn(CC(=O)O)c4ccccc34)C(=O)NC2=S)c(C)c1	54*
Cc1ccc(O)c(C(=O)/C=C/C=C/c2ccccc2)c1	-9
O=[N+]([O-])c1ccc(N/N=C/c2cccn2-c2ccccc2)nc1	1
CN(C)Cc1ccc(F)cc1Sc1cccc(C(F)(F)F)c1	-3
NC(=O)Cn1cc(/C=C2\SC(=Nc3ccccc3)N(C3CCCC3)C2=O)c2ccccc21	-6
COc1cc(OC)cc(C(=O)N2CCN(c3ccc(NC(=O)C(C)C)cc3)CC2)c1	-1
COc1cccc(/C=C2/SC(=Nc3ccc(C)cc3)N(C)C2=O)c1OC	0
COc1cc(C2CC(=O)C3C(=Nc4ccccc4N(C(=O)C(F)(F)F)C3c3cccc(F)c3)C2)cc(OC)c1OC (centres undefined)	6
O=C1Oc2ccc3ccccc3c2C(=O)C1CC1C(=O)Oc2ccc3ccccc3c2C1=O (centres undefined)	32*
COc1cc(CNc2ccc(O)cc2)cc(Cl)c1OCc1ccc(Cl)cc1	0
COc1cc(Cl)c(C)cc1NC(=O)CSc1ncc(S(=O)(=O)c2ccc(C(C)(C)C)cc2)c(=O)[nH]1	53*
O=C1N(Cc2cccc(F)c2F)CCCC1(O)CNC1CCCC1 (centres undefined)	94*
Cc1ccc(N2CCCn3c2nc2c3c(=O)n(C)c(=O)n2C)cc1C	-6
c1ccc(CSc2nc3ccccc3o2)c(CSc2nc3ccccc3o2)c1	-1
O=C(N/N=C/c1cc([N+](=O)[O-])ccc1O)c1cnccn1	-7
SMILES	RBX1-CUL1 inh
Cc1ccc(N2C(=O)/C(=C/c3cccn3-c3ccc(N(C)C)cc3)C(=O)NC2=S)cc1C	35*
Cc1cc(-c2cc3c(cc2I)OCO3)on1	3
CCCCNC(=O)N1CCN(Cc2ccccc2)CC1	10
CCCc1cc(CNC(=O)c2ccc(N3CCCC(O)C3)nc2)on1 (centres undefined)	-6
O=C(NC1=NN(c2c(Cl)cc(Cl)cc2Cl)C(=O)/C1=C/c1ccc(O)cc1)c1cccc([N+](=O)[O-])c1	60*
Cc1ccc(-c2nn3c(N)c(C#N)nnc3c2Cl)cc1	94*
Cc1ccc(NC(=O)C23CCC(C)(C(=O)O2)C3(C)C)cc1Cl (centres undefined)	-5
O=C1NN(c2cccc(C(F)(F)F)c2)C(=O)/C1=C\c1ccc(Br)cc1	5
CCc1ccc(S(=O)(=O)c2cnc(SCC(=O)Nc3ccc(OC)cc3OC)[nH]c2=O)cc1	4
Nc1ccc(S(=O)(=O)Nc2ccc(I)cc2)cc1	-10
Cc1ccc(NC(=O)CSc2nc3c(sc4nc(C)cc(C)c43)c(=O)n2-c2ccccc2)cc1	8
Cc1ccc(Cl)cc1-c1ccc(/C=C2/C(=O)NC(=S)N(c3ccc(F)cc3)C2=O)o1	46*
Cc1cc(C(=O)Nc2sc(C)c(-c3ccc(F)cc3)c2C(=O)OC(C)C)c(C)o1	-10
CC(=O)NS(=O)(=O)c1ccc(-c2ccc(C=C3C(=O)NC(=S)NC3=O)o2)cc1	41*
CCCCOc1ccc(C(=O)C2C(=O)C(=O)N(CCCOC)C2c2ccc(O)c(OC)c2)cc1C (centres undefined)	1
CN1CCc2nc3sc(C(=O)c4cccs4)c(N)c3c(-c3cccs3)c2C1	8
COc1cccc(-c2ccc(NC(=O)C3CCCN3C(=O)CSC)cc2)c1 (centres undefined)	1
COc1cccc(C(=O)Oc2cccc3c2C(=O)c2ccccc2C3=O)c1OC	-5
Cc1ccc(S(=O)(=O)N=NC2CCSCC2)cc1	-1
CC(C)C(=O)N1CCN(Cc2cccc(F)c2)CC1	-5
O=C1N(Cc2cccc(F)c2F)CCCC1(O)CNC1CCC1 (centres undefined)	-7
CCc1ccc(/C=C2\C(=O)NC(=S)N(C)C2=O)cc1	-2
Cc1cc(-c2[nH]nc3c2C(c2ccccc2Cl)C(C#N)C(=N)O3)c(C)s1 (centres undefined)	2
CN=C1CC=CC=C(/C(C)=N/Nc2ccccc2)C1=O	-5
CCOC(=O)C1=C(C)N=c2s/c(=C\c3cc(I)c(O)c(OC)c3)c(=O)n2C1c1ccc(OC)cc1 (centres undefined)	46*
SMILES	RBX1-CUL1 inh
Cc1cc(C(F)(F)F)n2nc(N)c(N=Nc3cccc(C(F)(F)F)c3)c2n1	11
CNC(=O)CSc1nc(-c2ccccc2)cs1	-5
CCN=C1CC=C(Br)C=C(C(=O)/C=C/c2ccc(C(F)(F)F)cc2)C1=O	6
COc1ccc(/C=N\NS(=O)(=O)c2ccc(Br)cc2)cc1COC(C)=O	-6
CC(=O)N=C1CC(=NS(=O)(=O)c2ccc(C)cc2)CC(=NC(C)=O)C1=O	-1
COc1cc(C(c2c(C)[nH][nH]c2=O)c2c(C)[nH][nH]c2=O)ccc1OC(=O)c1ccccc1F	-19
CN=C1CC=C(Br)C=C(C(=O)/C=C/c2cc(OC)ccc2OC)C1=O	11
O=C1C(Sc2ncn[nH]2)=CC(=NS(=O)(=O)c2ccc(Cl)cc2)c2ccccc21	90*
CCC1=C(C#N)C(=S)N=C2CCCC21 (centres undefined)	-2
O=C(N/N=C/c1cc([N+](=O)[O-])ccc1O)c1ccccn1	-13
O=C(O)c1cccc(NC(=O)c2ccc3c(c2)C(=O)N(C2CCCCC2)C3=O)c1	26*
N#C/C(=C\c1ccc(F)cc1)S(=O)(=O)c1ccccc1	9
N#C/C(=N\Nc1c(Cl)cc(Cl)cc1Cl)C(=O)c1ccccc1	-10
O=C(COc1ccccc1-c1ccnn1-c1ccccc1)N/N=C/c1coc2ccc(Cl)cc2c1=O	60*
Cc1cc(/C=C2\C(=O)NC(=S)N(c3cccc(Cl)c3)C2=O)c(C)n1-c1sc2c(c1C(=O)Nc1ccccc1)CCCC2	8
Cc1c(C(=O)O)ccc2c1N[C@@H](c1ccc(F)cc1)[C@H]1CC=C[C@@H]21	76*
CSc1ccccc1NC(=O)/C=C/c1cnn(C)c1	-6
Nc1c(C(=O)Nc2ccccc2C(=O)O)sc2nc3c(cc12)CCCCCC3	9
CN(C)c1ccc(/C=C/C(=O)c2ccc3c4c(cccc24)CC3)cc1	4

Screening data from PubChem.
